From PubChem BioAssay (NCI)
Compounds without any hit were thinned out: in the full panel of roughly 83,000, 20% have a hit.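 How to read the values: 0–100, growth inhibition (40 = 60% inhibited); 0, no net growth; -100 to 0, cell death (-40 = 40% of starting cells died; -100 = all dead).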 Calls of active or inactive are those of the source. Rule for the calls: active = growth percent below 10; inactive = the rest.

Assays:
Assay in all cases: NCI-60 one-dose screen, 48 h (100 = growth as untreated, 0 = no growth, -100 = all killed)
Conditions in all cases: 10 µM unless noted
DU-145 prostate = system: DU-145 prostate
K-562 leukemia = system: K-562 leukemia
MALME-3M melanoma = system: MALME-3M melanoma
MDA-MB-231 breast = system: MDA-MB-231 breast
RXF 393 renal = system: RXF 393 renal
SF-268 CNS = system: SF-268 CNS
SF-295 CNS = system: SF-295 CNS
SF-539 CNS = system: SF-539 CNS
UACC-257 melanoma = system: UACC-257 melanoma
M14 melanoma = system: M14 melanoma
HCT-15 colon = system: HCT-15 colon
HT29 colon = system: HT29 colon
SNB-75 CNS = system: SNB-75 CNS
SNB-19 CNS = system: SNB-19 CNS
U251 CNS = system: U251 CNS
PC-3 prostate = system: PC-3 prostate
SK-MEL-5 melanoma = system: SK-MEL-5 melanoma
UACC-62 melanoma = system: UACC-62 melanoma
LOX IMVI melanoma = system: LOX IMVI melanoma
SK-MEL-28 melanoma = system: SK-MEL-28 melanoma

Measured: growth

Cl.Fc1c[c-]c(-c2ccccn2)c(F)c1.[Pt].c1ccc([PH+](CC[PH+](c2ccccc2)c2ccccc2)c2ccccc2)cc1
active: DU-145 prostate -99.6% | K-562 leukemia -11.4% | MALME-3M melanoma -87.2% | MDA-MB-231 breast -74.2% | RXF 393 renal -84.4% | SF-268 CNS -57.7% | SF-295 CNS -88% | SF-539 CNS -94.6% | UACC-257 melanoma -59.1% | M14 melanoma -84.7% | HCT-15 colon -76.2% | HT29 colon -73.5% | SNB-75 CNS -94.2% | SNB-19 CNS -76.4% | U251 CNS -62.2% | PC-3 prostate -70.1% | SK-MEL-5 melanoma -99.3% | UACC-62 melanoma -81% | LOX IMVI melanoma -82.4% | SK-MEL-28 melanoma -94.1%

COC(=O)c1c2c(c(C)[n+]([O-])c1C)C(=O)C=C(NCc1ccc(F)cc1)C2=O
active: DU-145 prostate -90.6% | K-562 leukemia 1.64% | MALME-3M melanoma -97.8% | MDA-MB-231 breast -29.3% | RXF 393 renal -22.2% | SF-268 CNS -1.99% | SF-295 CNS -80% | SF-539 CNS -91.2% | UACC-257 melanoma -87.2% | M14 melanoma -69.3% | HCT-15 colon -60.5% | HT29 colon 2.67% | SNB-75 CNS -92% | SNB-19 CNS -66.5% | U251 CNS -23.1% | PC-3 prostate 2.62% | SK-MEL-5 melanoma -96.8% | UACC-62 melanoma -81.7% | LOX IMVI melanoma -47.1% | SK-MEL-28 melanoma 6.43%

Fc1ccccc1Nc1ccc2nnc(-c3ccncc3)n2n1
inactive: DU-145 prostate 110% | K-562 leukemia 93.4% | MALME-3M melanoma 103% | MDA-MB-231 breast 101% | RXF 393 renal 113% | SF-268 CNS 101% | SF-295 CNS 112% | SF-539 CNS 106% | UACC-257 melanoma 105% | M14 melanoma 104% | HCT-15 colon 95.6% | HT29 colon 103% | SNB-75 CNS 101% | SNB-19 CNS 100% | U251 CNS 101% | PC-3 prostate 101% | SK-MEL-5 melanoma 103% | UACC-62 melanoma 107% | LOX IMVI melanoma 95.6% | SK-MEL-28 melanoma 112%

O=S(=O)(Nc1ccc(Cl)c(Cl)c1)c1ccc(-c2cnc(C3CC3)o2)cc1
active: RXF 393 renal -19.4% | SF-539 CNS -13.5% | SNB-75 CNS -3.4%
inactive: DU-145 prostate 15.3% | K-562 leukemia 16.2% | MALME-3M melanoma 53.3% | MDA-MB-231 breast 28.4% | SF-268 CNS 47.7% | SF-295 CNS 14.9% | UACC-257 melanoma 63.1% | M14 melanoma 14.1% | HCT-15 colon 23.9% | HT29 colon 10.2% | SNB-19 CNS 30.9% | U251 CNS 22.1% | PC-3 prostate 14.2% | SK-MEL-5 melanoma 25% | UACC-62 melanoma 26.8% | LOX IMVI melanoma 45.6% | SK-MEL-28 melanoma 58.3%

O=C(CCc1nnc2sc(/C=C\c3ccccc3)nn12)c1nc2ccccc2[nH]1
active: K-562 leukemia 2.17%
inactive: DU-145 prostate 98% | MALME-3M melanoma 93.8% | MDA-MB-231 breast 83% | RXF 393 renal 108% | SF-268 CNS 107% | SF-295 CNS 83.8% | SF-539 CNS 65.9% | UACC-257 melanoma 94.9% | M14 melanoma 90.7% | HCT-15 colon 99.6% | HT29 colon 36.8% | SNB-75 CNS 87.9% | SNB-19 CNS 110% | U251 CNS 89.1% | PC-3 prostate 77.1% | SK-MEL-5 melanoma 75.9% | UACC-62 melanoma 103% | LOX IMVI melanoma 75.3% | SK-MEL-28 melanoma 93.3%

COc1ccc(/C=N/OCC(O)CN2CCC(O)CC2)cc1OC1CCCC1 (stereo not given)
inactive: DU-145 prostate 109% | K-562 leukemia 100% | MALME-3M melanoma 108% | MDA-MB-231 breast 99.7% | RXF 393 renal 115% | SF-268 CNS 94.7% | SF-295 CNS 104% | SF-539 CNS 101% | UACC-257 melanoma 109% | M14 melanoma 94.3% | HCT-15 colon 109% | HT29 colon 104% | SNB-75 CNS 80% | SNB-19 CNS 95.9% | U251 CNS 103% | PC-3 prostate 94.7% | SK-MEL-5 melanoma 98.8% | UACC-62 melanoma 103% | LOX IMVI melanoma 105% | SK-MEL-28 melanoma 105%

COC(=O)c1c2c(c(C)[n+]([O-])c1C)C(=O)C=C(NCc1cccc(Cl)c1)C2=O
active: DU-145 prostate -98.3% | K-562 leukemia -1.12% | MALME-3M melanoma -96.9% | MDA-MB-231 breast -27.3% | RXF 393 renal -32.1% | SF-268 CNS -0.347% | SF-295 CNS -96% | SF-539 CNS -91.7% | UACC-257 melanoma -88.5% | M14 melanoma -79.6% | HCT-15 colon -66.9% | HT29 colon 3.61% | SNB-75 CNS -95.4% | SNB-19 CNS -53.4% | U251 CNS -20.7% | PC-3 prostate -1.7% | SK-MEL-5 melanoma -97.1% | UACC-62 melanoma -68% | LOX IMVI melanoma -57.5% | SK-MEL-28 melanoma -1.27%

Cc1ccc(S(=O)(=O)N2CCc3ccc(O)c4c3C2CCc2ccccc2-4)cc1 (stereo not given)
inactive: DU-145 prostate 106% | K-562 leukemia 94.1% | MALME-3M melanoma 97.2% | MDA-MB-231 breast 95.2% | RXF 393 renal 117% | SF-268 CNS 97.1% | SF-295 CNS 104% | SF-539 CNS 105% | UACC-257 melanoma 105% | M14 melanoma 98.6% | HCT-15 colon 102% | HT29 colon 100% | SNB-75 CNS 91.6% | SNB-19 CNS 98.9% | U251 CNS 102% | PC-3 prostate 95.4% | SK-MEL-5 melanoma 105% | UACC-62 melanoma 90.2% | LOX IMVI melanoma 98.7% | SK-MEL-28 melanoma 107%
